# Key:
# Experiment in all cases: DAPPL (digital affinity profiling via proximity ligation, sequencing); 10 mM Tris-HCl pH 7.5, 50 mM NaCl, 1 mM DTT, 4% glycerol, room temperature, 30 min; GST-TFs on glutathione beads, 16-mer random dsDNA library, 0.1% formaldehyde crosslink after washing; high values mean tight binding
# FEV = molecular target: T1, FEV (Homo sapiens, UniProt Q99581 1-238); details: protein: recombinant; tags: N-terminal GST; dsDNA, one strand shown
# T1 sequence: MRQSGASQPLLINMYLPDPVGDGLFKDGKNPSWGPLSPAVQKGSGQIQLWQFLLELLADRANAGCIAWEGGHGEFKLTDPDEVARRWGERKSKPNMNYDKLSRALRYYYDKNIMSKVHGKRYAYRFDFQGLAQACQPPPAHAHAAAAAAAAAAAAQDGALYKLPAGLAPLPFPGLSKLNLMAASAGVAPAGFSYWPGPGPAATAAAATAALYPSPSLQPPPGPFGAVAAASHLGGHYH
# In short: (§1)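 Yeast served to express human transcription factors as GST fusions, which were then captured on glutathione beads and labelled with DNA barcodes. Pooled with a tag-only sample, they were incubated with 200 nmole of a 16-mer random double-stranded DNA library for 30 min at room temperature in Tris/NaCl/DTT/glycerol buffer, washed, crosslinked with 0.1% formaldehyde, ligated by proximity, amplified by PCR and sequenced. Dividing each hexamer's read frequency for a factor by its frequency for the tag-only sample gives the binding signal.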
# ETV5 = ETV5 (Homo sapiens, UniProt P41161 1-510); details: protein: recombinant; tags: N-terminal GST; dsDNA, one strand shown
# In short: as §1
# HSF1 = HSF1 (Homo sapiens, UniProt Q00613 1-529); details: protein: recombinant; tags: N-terminal GST; chain copies: 3; dsDNA, one strand shown
# In short: as §1
# SPIC = molecular target: T2, SPIC (Homo sapiens, UniProt Q8N5J4 1-248); details: protein: recombinant; tags: N-terminal GST; dsDNA, one strand shown
# T2 sequence: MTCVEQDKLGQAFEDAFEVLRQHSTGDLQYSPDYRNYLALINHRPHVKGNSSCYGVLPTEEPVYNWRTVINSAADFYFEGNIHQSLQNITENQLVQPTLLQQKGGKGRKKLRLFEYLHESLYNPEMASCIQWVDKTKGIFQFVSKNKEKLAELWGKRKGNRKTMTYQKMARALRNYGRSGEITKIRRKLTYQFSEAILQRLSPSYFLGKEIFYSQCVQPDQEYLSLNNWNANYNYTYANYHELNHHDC
# In short: as §1
# ELF4 = ELF4 (Homo sapiens, UniProt Q99607 1-663); details: protein: recombinant; tags: N-terminal GST; dsDNA, one strand shown
# In short: as §1
# ELK4 = molecular target: T3, ELK4 (Homo sapiens, UniProt P28324-2 1-405); details: protein: recombinant; tags: N-terminal GST; dsDNA, one strand shown
# T3 sequence: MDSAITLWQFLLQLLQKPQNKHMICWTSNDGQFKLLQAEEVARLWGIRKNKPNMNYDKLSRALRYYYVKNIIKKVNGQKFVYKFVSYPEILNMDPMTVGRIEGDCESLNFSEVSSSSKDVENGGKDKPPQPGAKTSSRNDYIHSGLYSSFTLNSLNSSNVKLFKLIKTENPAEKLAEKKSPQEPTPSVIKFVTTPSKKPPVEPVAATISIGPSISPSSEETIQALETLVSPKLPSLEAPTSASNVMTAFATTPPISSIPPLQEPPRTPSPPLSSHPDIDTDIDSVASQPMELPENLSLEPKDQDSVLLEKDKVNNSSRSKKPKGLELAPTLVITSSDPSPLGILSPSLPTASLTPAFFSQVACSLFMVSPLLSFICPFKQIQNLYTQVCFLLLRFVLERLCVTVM
# In short: as §1
# ETV2 = molecular target: T4, ETV2 (Homo sapiens, UniProt O00321 1-342); details: protein: recombinant; tags: N-terminal GST; dsDNA, one strand shown
# T4 sequence: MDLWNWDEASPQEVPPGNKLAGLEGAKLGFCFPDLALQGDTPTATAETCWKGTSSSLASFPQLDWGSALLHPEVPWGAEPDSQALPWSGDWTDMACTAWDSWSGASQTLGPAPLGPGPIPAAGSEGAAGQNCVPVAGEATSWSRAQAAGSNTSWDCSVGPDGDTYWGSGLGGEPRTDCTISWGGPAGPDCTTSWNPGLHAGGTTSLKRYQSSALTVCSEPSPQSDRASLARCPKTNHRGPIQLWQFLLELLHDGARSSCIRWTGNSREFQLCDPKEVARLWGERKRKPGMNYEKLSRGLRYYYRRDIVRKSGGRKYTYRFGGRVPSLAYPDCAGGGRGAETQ
# In short: as §1
# ELF3 = molecular target: T5, ELF3 (Homo sapiens, UniProt P78545 1-371); details: protein: recombinant; tags: N-terminal GST; dsDNA, one strand shown
# T5 sequence: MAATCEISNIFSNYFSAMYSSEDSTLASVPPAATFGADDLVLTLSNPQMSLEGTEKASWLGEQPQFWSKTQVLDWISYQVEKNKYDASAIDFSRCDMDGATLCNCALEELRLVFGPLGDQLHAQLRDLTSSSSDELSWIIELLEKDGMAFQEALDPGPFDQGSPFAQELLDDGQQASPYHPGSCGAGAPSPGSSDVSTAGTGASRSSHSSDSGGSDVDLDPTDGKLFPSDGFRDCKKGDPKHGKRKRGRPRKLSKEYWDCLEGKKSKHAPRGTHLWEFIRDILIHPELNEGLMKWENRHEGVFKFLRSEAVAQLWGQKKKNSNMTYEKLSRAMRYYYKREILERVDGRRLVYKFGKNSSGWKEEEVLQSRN
# In short: as §1
# ETV1 = ETV1 (Homo sapiens, UniProt P50549 1-477); details: protein: recombinant; tags: N-terminal GST; dsDNA, one strand shown
# In short: as §1
# ERF = molecular target: T6, ERF (Homo sapiens, UniProt P50548 1-548); details: protein: recombinant; tags: N-terminal GST; dsDNA, one strand shown
# T6 sequence: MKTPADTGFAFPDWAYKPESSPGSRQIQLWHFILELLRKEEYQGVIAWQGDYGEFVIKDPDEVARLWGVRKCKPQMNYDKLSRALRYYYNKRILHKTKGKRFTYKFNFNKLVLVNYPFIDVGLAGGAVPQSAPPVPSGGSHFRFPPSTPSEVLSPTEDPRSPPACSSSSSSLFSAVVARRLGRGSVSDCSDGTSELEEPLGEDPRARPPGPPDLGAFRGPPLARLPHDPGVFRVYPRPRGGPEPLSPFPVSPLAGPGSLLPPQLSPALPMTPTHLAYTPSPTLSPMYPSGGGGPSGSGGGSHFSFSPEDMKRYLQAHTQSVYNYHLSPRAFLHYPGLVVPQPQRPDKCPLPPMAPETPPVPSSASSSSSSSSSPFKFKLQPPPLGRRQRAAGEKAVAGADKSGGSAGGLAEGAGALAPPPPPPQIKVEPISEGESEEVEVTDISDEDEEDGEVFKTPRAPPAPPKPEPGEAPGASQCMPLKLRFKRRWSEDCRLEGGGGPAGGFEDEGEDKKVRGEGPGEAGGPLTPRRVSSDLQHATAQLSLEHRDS
# In short: as §1
# ETV3L = molecular target: T7, ETV3L (Homo sapiens, UniProt Q6ZN32 1-361); details: protein: recombinant; tags: N-terminal GST; dsDNA, one strand shown
# T7 sequence: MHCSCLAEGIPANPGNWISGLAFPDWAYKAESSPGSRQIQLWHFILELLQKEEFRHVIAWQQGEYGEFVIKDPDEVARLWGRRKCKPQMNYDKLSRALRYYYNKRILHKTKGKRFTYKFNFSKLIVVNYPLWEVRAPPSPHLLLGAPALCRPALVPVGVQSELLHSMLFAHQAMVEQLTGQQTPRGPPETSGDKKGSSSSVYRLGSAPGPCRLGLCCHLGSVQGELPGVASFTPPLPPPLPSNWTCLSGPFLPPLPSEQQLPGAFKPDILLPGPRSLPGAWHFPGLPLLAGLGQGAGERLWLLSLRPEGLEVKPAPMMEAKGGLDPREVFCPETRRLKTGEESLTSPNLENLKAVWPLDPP
# In short: as §1
# ETS2 = molecular target: T8, ETS2 (Homo sapiens, UniProt P15036 1-469); details: protein: recombinant; tags: N-terminal GST; dsDNA, one strand shown
# T8 sequence: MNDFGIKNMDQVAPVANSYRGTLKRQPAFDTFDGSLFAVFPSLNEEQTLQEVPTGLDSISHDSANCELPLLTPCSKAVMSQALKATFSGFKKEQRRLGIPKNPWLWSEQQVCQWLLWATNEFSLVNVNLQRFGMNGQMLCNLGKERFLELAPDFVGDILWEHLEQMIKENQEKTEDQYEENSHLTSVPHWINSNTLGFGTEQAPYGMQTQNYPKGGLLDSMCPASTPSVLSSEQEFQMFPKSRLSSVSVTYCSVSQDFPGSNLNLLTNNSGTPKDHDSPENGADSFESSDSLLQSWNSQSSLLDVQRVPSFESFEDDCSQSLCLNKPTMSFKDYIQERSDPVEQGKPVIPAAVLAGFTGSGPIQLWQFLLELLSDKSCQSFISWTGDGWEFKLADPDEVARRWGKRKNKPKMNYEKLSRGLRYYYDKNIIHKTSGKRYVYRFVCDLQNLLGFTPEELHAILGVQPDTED
# In short: as §1
# SPDEF = molecular target: T9, SPDEF (Homo sapiens, UniProt O95238 1-335); details: protein: recombinant; tags: N-terminal GST; dsDNA, one strand shown
# T9 sequence: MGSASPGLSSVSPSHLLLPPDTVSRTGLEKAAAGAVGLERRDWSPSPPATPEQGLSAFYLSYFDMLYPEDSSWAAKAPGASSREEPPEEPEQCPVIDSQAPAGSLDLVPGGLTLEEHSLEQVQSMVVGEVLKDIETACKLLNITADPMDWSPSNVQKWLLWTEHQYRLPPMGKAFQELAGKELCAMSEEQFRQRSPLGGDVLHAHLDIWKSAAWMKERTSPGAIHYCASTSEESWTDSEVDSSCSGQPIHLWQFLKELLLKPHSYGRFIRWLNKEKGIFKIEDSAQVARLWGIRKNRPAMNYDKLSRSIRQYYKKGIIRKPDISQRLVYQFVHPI
# In short: as §1
# ETV7 = molecular target: T10, ETV7 (Homo sapiens, UniProt Q9Y603 1-341); details: protein: recombinant; tags: N-terminal GST; dsDNA, one strand shown
# T10 sequence: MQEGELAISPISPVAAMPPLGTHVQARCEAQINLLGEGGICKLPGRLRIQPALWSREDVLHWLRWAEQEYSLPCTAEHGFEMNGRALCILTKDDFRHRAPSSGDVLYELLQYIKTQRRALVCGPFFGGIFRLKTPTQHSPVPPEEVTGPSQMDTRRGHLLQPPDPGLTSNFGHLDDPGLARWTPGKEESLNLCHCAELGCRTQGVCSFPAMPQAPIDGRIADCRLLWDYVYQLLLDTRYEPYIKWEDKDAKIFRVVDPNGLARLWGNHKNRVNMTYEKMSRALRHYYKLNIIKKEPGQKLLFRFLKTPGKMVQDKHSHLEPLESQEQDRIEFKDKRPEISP
# In short: as §1
# ELF5 = molecular target: T11, ELF5 (Homo sapiens, UniProt Q9UKW6-2 1-255); details: protein: recombinant; tags: N-terminal GST; dsDNA, one strand shown
# T11 sequence: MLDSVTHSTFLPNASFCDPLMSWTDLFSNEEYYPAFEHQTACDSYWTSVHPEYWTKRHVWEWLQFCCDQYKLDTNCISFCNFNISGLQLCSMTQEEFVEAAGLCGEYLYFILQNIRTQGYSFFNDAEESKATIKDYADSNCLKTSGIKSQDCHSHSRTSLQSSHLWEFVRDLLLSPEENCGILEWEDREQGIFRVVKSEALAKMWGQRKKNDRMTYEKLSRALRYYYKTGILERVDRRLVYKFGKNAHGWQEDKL
# In short: as §1
# ETV3 = molecular target: T12, ETV3 (Homo sapiens, UniProt P41162-2 1-143); details: protein: recombinant; tags: N-terminal GST; dsDNA, one strand shown
# T12 sequence: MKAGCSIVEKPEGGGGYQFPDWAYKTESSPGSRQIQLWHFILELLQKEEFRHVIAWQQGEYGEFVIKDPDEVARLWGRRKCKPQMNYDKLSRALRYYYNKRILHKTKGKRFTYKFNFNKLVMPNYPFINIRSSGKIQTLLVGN
# In short: as §1
# ETV6 = ETV6 (Homo sapiens, UniProt P41212 1-452); details: protein: recombinant; tags: N-terminal GST; dsDNA, one strand shown
# In short: as §1
# Chain of ETV1 (P50549 whole entry): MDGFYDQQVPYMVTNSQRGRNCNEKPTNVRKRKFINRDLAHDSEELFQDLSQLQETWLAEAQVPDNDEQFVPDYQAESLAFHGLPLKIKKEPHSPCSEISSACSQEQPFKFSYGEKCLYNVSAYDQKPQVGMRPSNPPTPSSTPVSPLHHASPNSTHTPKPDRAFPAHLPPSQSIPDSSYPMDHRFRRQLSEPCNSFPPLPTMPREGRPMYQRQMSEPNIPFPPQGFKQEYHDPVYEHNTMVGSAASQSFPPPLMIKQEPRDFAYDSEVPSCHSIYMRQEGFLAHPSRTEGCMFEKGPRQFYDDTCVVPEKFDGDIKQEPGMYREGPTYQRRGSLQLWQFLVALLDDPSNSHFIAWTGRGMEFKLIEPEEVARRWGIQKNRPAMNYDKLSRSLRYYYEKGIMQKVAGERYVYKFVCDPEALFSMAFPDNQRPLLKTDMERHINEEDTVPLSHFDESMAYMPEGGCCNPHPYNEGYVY
# Chain of ELF4 (Q99607 whole entry): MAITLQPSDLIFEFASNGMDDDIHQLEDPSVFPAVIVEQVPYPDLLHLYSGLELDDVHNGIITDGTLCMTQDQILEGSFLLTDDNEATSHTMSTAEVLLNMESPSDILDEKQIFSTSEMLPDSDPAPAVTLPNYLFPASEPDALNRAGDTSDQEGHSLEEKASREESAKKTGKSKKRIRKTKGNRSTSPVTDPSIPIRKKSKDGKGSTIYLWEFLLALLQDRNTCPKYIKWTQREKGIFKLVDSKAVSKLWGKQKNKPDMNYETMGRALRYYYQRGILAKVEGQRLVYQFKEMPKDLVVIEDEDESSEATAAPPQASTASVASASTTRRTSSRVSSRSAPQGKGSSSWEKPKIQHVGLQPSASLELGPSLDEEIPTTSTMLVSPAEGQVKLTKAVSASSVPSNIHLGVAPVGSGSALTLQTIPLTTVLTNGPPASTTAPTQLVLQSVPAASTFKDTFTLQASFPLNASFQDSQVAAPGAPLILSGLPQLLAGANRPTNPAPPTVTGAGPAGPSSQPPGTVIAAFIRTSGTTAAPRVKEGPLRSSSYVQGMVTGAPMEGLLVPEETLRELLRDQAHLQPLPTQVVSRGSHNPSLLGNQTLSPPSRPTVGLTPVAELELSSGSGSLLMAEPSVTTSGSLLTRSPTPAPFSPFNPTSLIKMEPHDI
# Chain of HSF1 (Q00613 whole entry): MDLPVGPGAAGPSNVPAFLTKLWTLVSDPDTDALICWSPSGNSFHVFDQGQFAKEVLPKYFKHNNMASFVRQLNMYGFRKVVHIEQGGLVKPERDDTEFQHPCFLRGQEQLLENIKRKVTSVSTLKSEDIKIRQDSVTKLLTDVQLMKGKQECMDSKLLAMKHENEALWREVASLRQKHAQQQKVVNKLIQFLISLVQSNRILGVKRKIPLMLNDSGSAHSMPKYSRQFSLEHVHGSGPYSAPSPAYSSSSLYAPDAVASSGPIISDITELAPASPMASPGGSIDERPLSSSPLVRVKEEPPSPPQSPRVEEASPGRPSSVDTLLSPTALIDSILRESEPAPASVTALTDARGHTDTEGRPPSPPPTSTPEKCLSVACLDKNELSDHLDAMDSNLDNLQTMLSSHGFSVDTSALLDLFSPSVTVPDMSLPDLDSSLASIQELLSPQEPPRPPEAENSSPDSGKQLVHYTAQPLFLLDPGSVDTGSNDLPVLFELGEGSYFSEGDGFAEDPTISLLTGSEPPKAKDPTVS
# Chain of ETV5 (P41161 whole entry): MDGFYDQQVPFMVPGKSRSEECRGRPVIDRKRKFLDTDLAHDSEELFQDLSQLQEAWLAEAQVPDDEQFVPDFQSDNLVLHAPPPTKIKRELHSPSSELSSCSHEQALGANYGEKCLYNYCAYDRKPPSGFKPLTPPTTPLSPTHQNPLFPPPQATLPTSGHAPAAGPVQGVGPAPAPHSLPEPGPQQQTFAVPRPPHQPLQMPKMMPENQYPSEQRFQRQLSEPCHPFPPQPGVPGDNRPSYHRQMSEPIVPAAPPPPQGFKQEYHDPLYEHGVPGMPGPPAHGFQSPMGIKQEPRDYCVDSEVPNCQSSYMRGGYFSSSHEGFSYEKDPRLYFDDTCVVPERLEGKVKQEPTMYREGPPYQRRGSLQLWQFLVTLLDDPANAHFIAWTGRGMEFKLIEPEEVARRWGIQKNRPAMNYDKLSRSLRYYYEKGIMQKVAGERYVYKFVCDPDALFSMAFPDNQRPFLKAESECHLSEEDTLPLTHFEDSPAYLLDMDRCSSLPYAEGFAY
# Chain of ETV6 (P41212 whole entry): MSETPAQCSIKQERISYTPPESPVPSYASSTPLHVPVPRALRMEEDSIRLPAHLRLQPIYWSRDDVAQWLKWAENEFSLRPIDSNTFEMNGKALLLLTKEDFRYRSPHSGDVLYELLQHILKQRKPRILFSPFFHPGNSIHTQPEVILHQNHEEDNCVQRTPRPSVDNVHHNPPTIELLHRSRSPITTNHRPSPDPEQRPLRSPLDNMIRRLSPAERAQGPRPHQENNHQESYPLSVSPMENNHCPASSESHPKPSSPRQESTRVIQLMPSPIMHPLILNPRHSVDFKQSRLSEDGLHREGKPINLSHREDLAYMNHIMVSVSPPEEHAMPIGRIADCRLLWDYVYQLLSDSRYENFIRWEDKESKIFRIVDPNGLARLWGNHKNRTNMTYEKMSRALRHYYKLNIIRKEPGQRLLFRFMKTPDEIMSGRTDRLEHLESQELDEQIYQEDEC
sequence,measurement,setting,value
CGTTCC,binding signal,FEV,"1.5 fold enrichment (6-mer frequency, TF over GST control)"
same,binding signal,ETV5,"1.47 fold enrichment (6-mer frequency, TF over GST control)"
same,binding signal,HSF1,"1.44 fold enrichment (6-mer frequency, TF over GST control)"
same,binding signal,SPIC,"1.51 fold enrichment (6-mer frequency, TF over GST control)"
same,binding signal,ELF4,"1.47 fold enrichment (6-mer frequency, TF over GST control)"
same,binding signal,ELK4,"1.31 fold enrichment (6-mer frequency, TF over GST control)"
same,binding signal,ETV2,"1.33 fold enrichment (6-mer frequency, TF over GST control)"
same,binding signal,ELF3,"1.27 fold enrichment (6-mer frequency, TF over GST control)"
same,binding signal,ETV1,"1.47 fold enrichment (6-mer frequency, TF over GST control)"
same,binding signal,ERF,"1.4 fold enrichment (6-mer frequency, TF over GST control)"
same,binding signal,ETV3L,"1.43 fold enrichment (6-mer frequency, TF over GST control)"
same,binding signal,ETS2,"1.48 fold enrichment (6-mer frequency, TF over GST control)"
same,binding signal,SPDEF,"1.5 fold enrichment (6-mer frequency, TF over GST control)"
same,binding signal,ETV7,"1.3 fold enrichment (6-mer frequency, TF over GST control)"
same,binding signal,ELF5,"1.65 fold enrichment (6-mer frequency, TF over GST control)"
same,binding signal,ETV3,"1.41 fold enrichment (6-mer frequency, TF over GST control)"
same,binding signal,ETV6,"1.42 fold enrichment (6-mer frequency, TF over GST control)"

# — publication PMC7862700, “An all-to-all approach to the identification of sequence-specific readers for epigenetic DNA modifications on cytosine”
